Results filed as inconclusive are left out. Entries that show only a call come without a potency. Activity calls are given as the source filed them. Calls come from the whole dose curve; as a rule, active = well fitted inhibition curve with a large enough effect; inconclusive = small, poorly fitted or top-dose-only effect, or effect the other way; inactive = flat fitted curve, though single readings scatter.
Potency is the fitted concentration of half-maximal effect.

A short description of the assay: Quantitative high throughput screen for delayed death inhibitors of the malarial parasite plastid, 48 hour incubation (AID 488752). Note: nearly all actives have a fitted effect of over 65% in size. The settings on record: Plasmodium falciparum growth; series mostly up to 28.7 µM. From the text: NIH Molecular Libraries Probe Production Network [MLPCN]
NIH Chemical Genomics Center [NCGC]
Assay Provider: David Fidock and Eric Ekland, Columbia University
The goal of this screen is to discover new antimalarial compounds that act by inhibiting the development of the apicoplast in the malarial parasite Plasmodium falciparum. The biochemical processes that make this organelle essential for erythrocytic stage parasites are not well understood. However, antibiotics, such as azithromycin and tetracycline, which target the apicoplast translational machinery, have a potent antimalarial effect.
We have developed a cell-based assay that measures parasite growth based on the expression of an integrated copy of a firefly luciferase reporter. To detect small molecules that cause this 'delayed death' phenotype, erythrocytes infected with the luciferase-expressing parasites were incubated with compounds for either one or two generations, corresponding to 48 and 96 hours, respectively. Compounds that inhibit parasite growth in the second generation, but not the first, should be enriched in antimalarials that target the apicoplast. Growth inhibition is detected by a decrease in luciferase activity
Four microliters of culture medium (RPMI 1640 with 0.5% w/v Albumax (GIBCO), 24 mM sodium bicarbonate and 10 ug/mL gentamycin) were dispensed by a Multi-drop Combi into white solid 1536-well plates (Grenier) and 23 nL compound was added by a pin tool. Four microliters of infected erythrocytes (2% hematocrit, 0.1% parasitemia final concentration) in culture medium were dispensed and the plates incubated for 48 hours at 37 C in 5% CO2. Two microliters of luciferase detection reagent was added and luminescence was detected by a ViewLux (PerkinElmer) reader
For the molecule `C[C@@H]1O[C@@H](O[C@H]2C[C@@H](O)[C@]3(CO)[C@H]4[C@H](O)C[C@]5(C)[C@@H](C6=CC(=O)OC6)CC[C@]5(O)[C@@H]4CC[C@]3(O)C2)[C@H](O)[C@H](O)[C@H]1O`, the Potency result is “inactive”.

As to `Cc1ncc(CNC(=O)N(CCCl)N=O)c(N)n1`, the Potency entry was “inactive”.

Consider `c1ccc2c(c1)OCC(C1=NCCN1)O2` (centres undefined), for which the Potency result was “inactive”.

Consider `O=C1NCN(c2ccccc2)C12CCN(CC1COc3ccccc3O1)CC2` (centres undefined), for which the Potency result was “inactive”.

For the molecule `CC(CCc1ccccc1)NC(C)C(O)c1ccc(O)cc1` (centres undefined), the Potency entry was “inactive”.

In the case of `CCC1(C2=NCCN2)Cc2ccccc2O1` (centres undefined), the Potency entry was “inactive”.

For `COc1ccccc1N1CCNCC1`, the Potency entry was “inactive”.

On to `c1ccc(C2CC2)c(OCC2=NCCN2)c1`, for which the Potency entry was “inactive”.

As for `CNCC(O)c1ccc(O)cc1` (centres undefined), the Potency result is “inactive”.

Turning to `CN1C[C@H](CNC(=O)OCc2ccccc2)C[C@@H]2c3cccc4c3c(cn4C)C[C@H]21`, the Potency was 7.38 µM (active).

With `CCCC(C)(COC(N)=O)COC(=O)NC(C)C` (centres undefined), the Potency entry was “inactive”.

For the molecule `NCC1(CC(=O)O)CCCCC1`, the Potency result was “inactive”.

Turning to `O=c1[nH]cc(F)c(=O)[nH]1`, the Potency was 10.4 µM (active).

Regarding `C=C(C)[C@H]1Cc2c(ccc3c2O[C@@H]2COc4cc(OC)c(OC)cc4[C@@H]2C3=O)O1`, the Potency result is “inactive”.

Consider `Nc1ccncc1`, for which the Potency result is “inactive”.

For `Cc1cccc(C)c1NC1=NCCCS1`, the Potency entry was “inactive”.

With `CCCN1CCC[C@@H]2Cc3nc(N)ncc3C[C@H]21`, the Potency result was “inactive”.

For `NN=C(N)N`, the Potency result is “inactive”.

Regarding `COc1ccc(Cc2nccc3cc(OC)c(OC)cc23)cc1OC`, the Potency entry is “inactive”.

In the case of `Cc1ccc(S(=O)(=O)N[C@@H](CCCCN)C(=O)CCl)cc1`, the Potency entry was “inactive”.

In the case of `CN(C)C(=O)C(CCN1CCC(O)(c2ccc(Cl)cc2)CC1)(c1ccccc1)c1ccccc1`, the Potency was 8.28 µM (active).

On to `CCn1cc(C(=O)O)c(=O)c2ccc(C)nc21`, for which the Potency entry is “inactive”.

Take `CC(=O)[C@H]1CC[C@H]2[C@@H]3CC[C@H]4C[C@H](O)CC[C@]4(C)[C@H]3C(=O)C[C@]12C`: the Potency result was “inactive”.

Consider `OCCN1CCN(CCCN2c3ccccc3Sc3ccc(C(F)(F)F)cc32)CC1`, for which the Potency was 9.28 µM (active).

In the case of `NCC(O)c1ccc(O)cc1` (centres undefined), the Potency entry is “inactive”.

`NCC(CC(=O)O)c1ccc(Cl)cc1` (centres undefined): the Potency entry is “inactive”.

Regarding `Clc1cccc(N2CCNCC2)c1`, the Potency entry was “inactive”.

Consider `O=c1[nH]c2ccccc2n1CCCN1CCC(n2c(=O)[nH]c3cc(Cl)ccc32)CC1`, for which the Potency is 10.4 µM (active).

Regarding `N#CC(C#N)=Cc1ccc(O)c(O)c1`, the Potency result is “inactive”.
